{
  "source": "ChEMBL document CHEMBL4513146",
  "about": "“CO-ADD screening of Karazin Kharkiv National University (Ukraine) compounds”",
  "note": "Results with a measured potency or affinity are listed apart.",
  "data": [
    {"tested_on": "Cryptococcus neoformans", "settings": "Concentration 32 ug.mL-1; ASSAY_TEST Inhibition of Fungal Growth; detection method Resazurin; Absorption (OD600-OD570); plate type 384well; NBS; CORNING #3640", "units": {"Inhibition": "%"}, "values": [
      {"smiles": "Cc1cccc(C)c1NC(=O)Cn1nc2c(N3CCSCC3)nc3ccccc3n2c1=O", "Inhibition": -23.14},
      {"smiles": "O=S(=O)(c1ccc2nncn2c1)N(Cc1cccc(Cl)c1)c1ccccc1", "Inhibition": -11.03},
      {"smiles": "COC(=O)c1sccc1NC(=O)Cn1nc2c(Oc3ccccc3)nc3ccccc3n2c1=O", "Inhibition": -16.14},
      {"smiles": "Cc1nnc2c(S(=O)(=O)N(Cc3ccccc3Cl)c3ccc(F)c(F)c3)cccn12", "Inhibition": -7.47},
      {"smiles": "Cc1nnc2ccc(S(=O)(=O)N(Cc3ccccc3Cl)c3cccc(F)c3)cn12", "Inhibition": -10.07},
      {"smiles": "CCC(Sc1nnc2c(=O)n(-c3cccc(OC)c3)ccn12)C(=O)Nc1ccccc1C", "note": "(centres undefined)", "Inhibition": -7.71},
      {"smiles": "COc1ccc(NC(=O)Cn2nc3c4c5c(sc4ncn3c2=O)CCCC5)cc1", "Inhibition": -17.73},
      {"smiles": "O=C(Cn1nc2c3c4c(sc3ncn2c1=O)CCCC4)NCc1ccccc1Cl", "Inhibition": -5.52},
      {"smiles": "CCc1ccc(N(Cc2cccc(F)c2)S(=O)(=O)c2cccn3c(CC)nnc23)cc1", "Inhibition": -6.35},
      {"smiles": "Cc1ccc(-c2ccc3nnc(CCC(=O)NCc4ccc(C(C)C)cc4)n3n2)cc1C", "Inhibition": -18.09},
      {"smiles": "CCN(CCCNC(=O)CCc1nnc2ccc(-c3ccc(C)c(C)c3)nn12)c1ccccc1", "Inhibition": -7.8},
      {"smiles": "CCOc1ccc(-n2ccn3c(SCC(=O)Nc4cccc(CC)c4)nnc3c2=O)cc1", "Inhibition": -9.18},
      {"smiles": "O=C(Cn1nc2c(N3CCOCC3)nccn2c1=O)NCc1ccc(F)cc1", "Inhibition": -8.56},
      {"smiles": "Cc1ccc2c(c1)N(C(=O)Cn1nc3ccc(S(=O)(=O)C(C)(C)C)nn3c1=O)CCO2", "Inhibition": -14.77},
      {"smiles": "CC(C)(C)NC(=O)Cn1nc2n(Cc3ccco3)c(=O)c3sccc3n2c1=O", "Inhibition": -14.16},
      {"smiles": "Cc1ccc(-c2ccc3nn(Cc4cccc(Br)c4)c(=O)n3n2)cc1", "Inhibition": -13.72},
      {"smiles": "Cc1ccc(C)c(CN(c2ccc(F)c(F)c2)S(=O)(=O)c2cccn3cnnc23)c1", "Inhibition": -7.27},
      {"smiles": "COc1ccc(-c2cc3c4nnc(CCC(=O)NCc5ccc6c(c5)OCO6)n4ccn3n2)cc1", "Inhibition": -3.36},
      {"smiles": "COc1ccc(-c2cc3c4nn(CC(=O)Nc5c(C)cc(C)cc5C)c(=O)n4ccn3n2)cc1", "Inhibition": -15.2},
      {"smiles": "COc1cccc(Oc2nccn3c(=O)n(CC(=O)Nc4ccc(C)cc4Cl)nc23)c1", "Inhibition": -10.48},
      {"smiles": "Cc1cc(C)cc(N(Cc2ccc(F)cc2)S(=O)(=O)c2cccn3c(C)nnc23)c1", "Inhibition": -5.4},
      {"smiles": "CC(C)Cn1c(=O)c2sccc2n2c(=O)n(CC(N)=O)nc12", "Inhibition": -19.03},
      {"smiles": "O=c1c2nnc(SCc3ccc(Cl)cc3)n2ccn1-c1ccc(F)c(F)c1", "Inhibition": -5.11},
      {"smiles": "CCCCOc1ccc(-c2cc3c4nnc(SCC(=O)N(C)c5ccc(F)cc5)n4ccn3n2)cc1", "Inhibition": -9.29},
      {"smiles": "CCc1ccc(N(Cc2ccc(F)cc2)S(=O)(=O)c2cccn3c(C)nnc23)cc1", "Inhibition": -7.64},
      {"smiles": "COc1ccc(NC(=O)Cn2nc3c(Oc4ccccc4)nccn3c2=O)cc1OC", "Inhibition": -7.08},
      {"smiles": "COc1ccc(N(Cc2cccc(Cl)c2)S(=O)(=O)c2ccc3nncn3c2)cc1", "Inhibition": -3.69},
      {"smiles": "COc1ccc(NC(=O)Cn2nc3ccc(SC(C)(C)C)nn3c2=O)cc1Cl", "Inhibition": -9.98},
      {"smiles": "COc1ccc(-c2cc3c4nnc(SCC(=O)NCc5ccc(C)cc5)n4ccn3n2)cc1", "Inhibition": -10.46},
      {"smiles": "Cc1ccc(Sc2nccn3c(=O)n(CC(=O)Nc4ccccc4Br)nc23)c(C)c1", "Inhibition": -20.06},
      {"smiles": "CC(C)(C)Sc1ccc2nn(CC(=O)NCc3ccc(Cl)cc3)c(=O)n2n1", "Inhibition": -9.66},
      {"smiles": "COc1cccc(-n2ccn3c(SCc4ccccc4C)nnc3c2=O)c1", "Inhibition": -11.74},
      {"smiles": "Cc1ccc(NC(=O)Cn2nc3c(N4CCOCC4)nccn3c2=O)cc1Cl", "Inhibition": -5.46},
      {"smiles": "O=C(Cn1nc2c3c4c(sc3ncn2c1=O)CCCC4)NCc1ccc(F)cc1", "Inhibition": -14.13},
      {"smiles": "CCOc1ccc(-n2ccn3c(SCC#N)nnc3c2=O)cc1", "Inhibition": -3.42},
      {"smiles": "Cc1cccc(Oc2nccn3c(=O)n(CC(=O)Nc4ccccc4C(F)(F)F)nc23)c1C", "Inhibition": -7.67},
      {"smiles": "Cc1ccc(NC(=O)Cn2nc3ccc(SC4CCCCC4)nn3c2=O)c(Cl)c1", "Inhibition": -13.64},
      {"smiles": "COc1ccc(NC(=O)Cn2nc3ccc(SCc4ccc(Cl)cc4)nn3c2=O)cc1Cl", "Inhibition": -13.55},
      {"smiles": "CC(C)c1nnc2c(SCC(=O)Nc3ccc(Br)cc3)nc3ccccc3n12", "Inhibition": 0.69}
    ]}
  ]
}
